# Results taken from PubChem BioAssay AID463165 (Johns Hopkins Ion Channel Center, 2010).
# The whole screen tested about 310,000 compounds, of which about 1,400 (0.45%) were called active.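 The calls were made as follows: active = B-score, a plate-corrected calcium signal, over three deviations above library mean, with baseline fluorescence within five deviations of library mean; inactive = the rest.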 Only a selection was taken, and actives are over-represented in it overall.
# Target: Regulator of G-protein signaling 4 (Homo sapiens) (UniProt P49798)
# Sequence (P49798 whole entry, looked up): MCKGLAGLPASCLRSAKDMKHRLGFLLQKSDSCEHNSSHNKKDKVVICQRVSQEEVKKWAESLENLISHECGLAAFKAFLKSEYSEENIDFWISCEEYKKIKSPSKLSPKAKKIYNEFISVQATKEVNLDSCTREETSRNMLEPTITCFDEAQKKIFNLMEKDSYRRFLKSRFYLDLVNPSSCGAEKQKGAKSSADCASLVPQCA
# Assay: RGS4 inhibitors, primary screen, cell-based, HEK293 M3R inducible RGS4, calcium flux (AID 463165);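 also: RGS4 expression induced by doxycycline in cells with stable M3 receptor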;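 as to B-score: B-score is computed from the integrated fluorescence ratio over baseline after carbachol; higher B-score means a larger calcium signal and so more RGS4 inhibition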
# Details: Fluo-4 calcium flux, at 10 µM; B-score: stronger effect = higher value unless noted; outcome: triggered by carbachol at its EC20 unless noted
SMILES,outcome,B-score
COC(=O)C1=C(c2ccccc2)C[C@@H]2CC[C@H]1N2C(=O)NCc1ccco1,inactive,
O=C(N/N=C/c1c(O)n(Cc2ccccc2)c(=O)[nH]c1=O)c1ccccc1,,5.25 (active)
O=C(CCNS(=O)(=O)c1ccccc1)Nc1ccc(Cl)cc1C(=O)c1ccccc1,inactive,
C=CC12CN(C)[C@@H]3C4CO[C@H](C[C@H]41)[C@]1(C(=O)Nc4ccccc41)[C@@H]32 (stereo not given in full),inactive,
O=C(N/N=C/c1c(O)n(C2CC2)c(=S)[nH]c1=O)c1ccccc1,inactive [setting not given],
O=C1NC(=O)N(c2ccccc2)C(=O)/C1=C/c1ccc([N+](=O)[O-])s1,,4.87 (active)
Cc1ccc2c(c1)=C/C(=C\c1c(O)[nH]c(=O)[nH]c1=O)C(=O)N=2,,5.31 (active)
Cc1cccc(N2C(=O)NC(=O)/C(=C\c3cnn(-c4ccccc4)c3)C2=O)c1,inactive [setting not given],
O=c1[nH]c(O)c(C=Nc2cc(F)cc(F)c2)c(=O)[nH]1,inactive [setting not given],
O=c1[nH]c(=O)n(Cc2ccccc2)c(O)c1/C=N/Nc1c(F)c(F)c(F)c(F)c1F,inactive [setting not given],
O=C1N=c2ccccc2=C/C1=C\c1c(O)[nH]c(=S)[nH]c1=O,inactive [setting not given],
CC(C)c1ccc(OCC(=O)N2CCCN(C)CC2)cc1,inactive,
CC(C)(C)c1ccc(OC(=O)N2CCCCC2)cc1,inactive,
CN(C)CC1Oc2ccccc2OC1(O)c1ccccc1 (stereo not given),inactive,
Cc1cc(/C=C2/C(=O)NC(=O)N(Cc3ccco3)C2=O)c(C)n1-c1ccc(C(=O)O)cc1,inactive [setting not given],
O=C1NC(=O)N(c2ccc(F)cc2)C(=O)/C1=C/c1ccc2c(c1)CCCN2Cc1ccccc1,inactive [setting not given],
O=C1NC(=O)N(Cc2ccco2)C(=O)/C1=C\c1ccc(-c2ccc(F)cc2)o1,,15.5 (active)
O=C1NC(=O)N(Cc2ccco2)C(=O)/C1=C\c1cccn1CCOc1ccccc1,inactive [setting not given],
COC(=O)CN1C(=O)C2(C(C(=O)OC)=C(N)Oc3ccccc32)C2=C1CC(C)(C)CC2=O (stereo not given),inactive,
CC1CCC(N(C)C2CCN(C)CC2)CC1 (stereo not given),inactive,
